Most compounds without a hit are left out; they make up all but 5.7% or so of the library.
hgDAF-12 ag: H. glycines DAF-12 receptor agonists, primary screen, cell-based, luminescence, HEK293, GAL4 fusion, UAS-luciferase | Nuclear hormone receptor DAF-12 (Heterodera glycines), GAL4 fusion | HEK293 GAL4-hgDAF12 UAS-luciferase reporter, agonist luminescence; normalized to butyrate control | activation, % at 6.8 µM | 370,000 tested, 1.8% active | AID 687014, 2013;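 active = activation above a cutoff set at the mean of all screened compounds plus 3 SD, cut at about 10% in these data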;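 note: 0% = DMSO wells and 100% = sodium butyrate wells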
AHR act: AHR activators, primary screen, cell-based, luminescence, luciferase reporter, human; activation, % at 5 µM; AID 2796, 2010; Aryl hydrocarbon receptor (Homo sapiens), P35869; 320,000 tested, 2.5% active; AHR-responsive luciferase reporter cells; in the data active = activation above about 47%;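 note: 0% = vehicle wells and 100% = reference agonist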
Target sequence (P35869 whole entry, looked up): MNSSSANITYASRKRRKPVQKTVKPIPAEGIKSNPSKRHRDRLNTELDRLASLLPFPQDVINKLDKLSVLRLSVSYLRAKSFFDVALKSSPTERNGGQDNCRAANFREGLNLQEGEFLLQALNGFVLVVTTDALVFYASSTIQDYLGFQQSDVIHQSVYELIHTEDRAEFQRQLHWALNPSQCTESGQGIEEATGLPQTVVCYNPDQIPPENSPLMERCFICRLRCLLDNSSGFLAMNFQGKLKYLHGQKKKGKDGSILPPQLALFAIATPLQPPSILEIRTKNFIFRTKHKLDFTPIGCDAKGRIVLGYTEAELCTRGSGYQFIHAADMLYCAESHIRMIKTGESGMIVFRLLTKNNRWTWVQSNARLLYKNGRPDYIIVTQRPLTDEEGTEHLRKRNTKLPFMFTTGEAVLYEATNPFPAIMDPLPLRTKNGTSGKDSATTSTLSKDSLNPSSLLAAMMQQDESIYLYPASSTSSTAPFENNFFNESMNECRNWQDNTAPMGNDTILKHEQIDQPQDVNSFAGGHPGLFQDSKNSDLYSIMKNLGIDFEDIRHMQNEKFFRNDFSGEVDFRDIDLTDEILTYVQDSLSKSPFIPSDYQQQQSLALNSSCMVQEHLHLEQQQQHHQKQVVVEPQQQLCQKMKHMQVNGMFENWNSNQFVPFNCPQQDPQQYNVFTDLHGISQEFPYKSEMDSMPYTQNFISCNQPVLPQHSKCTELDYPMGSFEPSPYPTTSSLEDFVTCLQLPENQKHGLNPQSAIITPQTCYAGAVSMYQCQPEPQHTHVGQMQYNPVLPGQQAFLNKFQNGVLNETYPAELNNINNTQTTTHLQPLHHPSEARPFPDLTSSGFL
ssDAF-12 act: S. stercoralis DAF-12 nuclear receptor activators, primary screen, cell-based, luminescence, HEK293, GRIP1 co-expression, lit1-tk-luc. 370,000 tested, 1% active. HEK293 ssDAF-12/GRIP1 lit1-tk-luc reporter; % of 3 µM dafachronic acid response. activation, % at 6.8 µM. Nuclear hormone receptor DAF-12 (Strongyloides stercoralis);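 active = activation above the mean over all tested compounds plus 3 SD, cut at about 0.9% in these data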;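 note: 0% = DMSO-only wells and 100% = 3 µM delta7-dafachronic acid wells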
hcDAF-12 act: H. contortus DAF-12 nuclear receptor activators, primary screen, cell-based, luminescence, HEK293, lit1-tk-luc reporter. HEK293 hcDAF-12 lit1-tk-luc reporter; 0% DMSO, 100% Δ7-dafachronic acid. activation, % at 6.8 µM. 370,000 tested, 1.4% active. AID 652067, 2013;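 active = activation above the mean of all tested compounds plus 3 SD, cut at about 5.5% in these data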;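 note: 100% = response to 3 µM Δ7-dafachronic acid high control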
DAX1 inh-1: DAX1 (NR0B1) inhibitors on StAR promoter, primary screen, cell-based, luminescence, SF-1 (NR5A1), full-length DAX-1. inhibition, % at 6.8 µM. AID 652010, 2013. HEK293T StAR-luciferase reporter, SF-1/DAX-1 repression relief. 370,000 tested, 1.1% active;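 active = inhibition above the mean over all tested compounds plus 3 SD, cut at about 3.6% in these data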;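 note: 0% = DAX-1 cells with DMSO and 100% = cells lacking DAX-1 with DMSO; higher inhibition means more luminescence from relief of DAX-1 repression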
DAX1 inh-2: DAX1 (NR0B1) inhibitors, primary screen, cell-based, HEK293, Gal4-DAX1, luciferase luminescence; AID 504766, 2011; 340,000 tested, 0.99% active; HEK293 Gal4-DAX1 luciferase reporter; inhibition, % at 6.75 µM;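 active = inhibition above the mean over all tested compounds plus 3 SD, cut at about 4.2% in these data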;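 note: 0% = DAX1-transfected cells with DMSO and 100% = empty-vector control cells with DMSO; inhibition shows as a rise in luminescence from relieved DAX1 repression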
The depositor's hits bear a star; nt = no result shown.

SMILES	hgDAF-12 ag	AHR act	ssDAF-12 act	hcDAF-12 act	DAX1 inh-1	DAX1 inh-2
Cn1ccnc1SCC(=O)c1c(N)n(C)c(=O)n(C)c1=O	-2	15	-1	-1	0	-1
COc1ccc(CC(=O)N(CCC2=CCCCC2)c2c(N)n(Cc3ccccc3)c(=O)[nH]c2=O)cc1OC	1	34	-1	-1	-2	-1
Cc1nc(N)ncc1CCC1OCCO1	-1	nt	-1	0	0	1
CN(C)C=Nc1ncc2c3ccccc3n(CCN(C)C)c2c1C#N	7	5	-2	0	-1	1
CCc1cccc(NC(=O)C2CCN(S(=O)(=O)c3ccc4c(c3)NC(=O)CO4)CC2)c1	-2	5	-1	-2	-1	0
Cc1ccccc1NC(=O)CC1C(=O)Nc2ccccc2N1CC(=O)N(C)C1CCS(=O)(=O)C1 (stereo unspecified)	1	60*	-1	0	-1	-1
COc1ccc2[nH]c3c(=O)n(CCCN4CCOCC4)cnc3c2c1	-1	2	-1	-1	0	6.2*
COc1ccc(-c2cc(C(=O)N(C)Cc3nc4ccccc4c(=O)[nH]3)c3ccccc3n2)cc1OC	0	16	-1	-1	-4	-3
CCCc1nc2ccc(C)cn2c1Cc1ccccc1OC	1	nt	0	4	-1	nt
Cc1ccccc1-n1ncc2c1CC(C)(C)CC2NC(=O)C1=CC(=O)CC(C)(C)O1 (stereo unspecified)	-4	-4	-2	-2	0	0
CCOC(=S)SCc1cn2cccc(C)c2n1	5	13	-1	2	1	5.0*
O=C(CN1CCCCCC1)Nc1ccc([N+](=O)[O-])cc1Br	3	-1	-1	-1	0	-1
Cc1ccc(Cl)cc1Nc1nc(-c2sc(NC(=O)c3ccco3)nc2C)cs1	0	28	-2	-2	0	-1
Cc1cc2cc(C)c3nnc(SCc4ccccn4)n3c2cc1C	-1	73*	-1	-2	-1	-1
Cc1cccc(N2CCN(C(=O)c3ccc4c(=O)[nH]c5c(C(=O)NC6CCCC6)sc(=S)n5c4c3)CC2)c1C	7	nt	-1	1	0	nt
Cc1cnc(NC(=O)CCN2C(=O)C3CCCCC3C2=O)s1 (stereo unspecified)	2	1	-1	-1	0	6.7*
COc1ccc(NC(=O)c2oc3ccccc3c2NC(=O)C2CC2)cc1	-1	72*	-2	-1	-2	1
Cc1n[nH]c(=O)c2c(NC(=O)CSc3nn(-c4ccccc4)c(=S)s3)oc(C)c12	-1	35	1.1*	3	-1	1
Cc1cc(C(=O)O)ccc1N/C=C1\CCCC(C)C1=O (stereo unspecified)	11*	1	1	3	2	-1
Cc1ccnc2nc(C(=O)OCC(=O)c3ccc(NC(=O)CC(C)C)cc3)nn12	-3	0	0	-1	1	5.5*
Oc1ccc2ccccc2c1N=Nc1ccccc1F	0	50*	-1	6.4*	0	1
CC(C)NC(=O)C(Cc1ccccc1)N1C(=O)c2ccccc2C1=O (stereo unspecified)	1	55*	-1	-1	0	0
Cn1c(/N=C/c2c(O)ccc3ccccc23)nc2ccccc21	-3	37	1.3*	0	-1	0
COc1ccc(CCNC(=O)CCC(=O)Nc2ccccc2[N+](=O)[O-])cc1OC	0	7	-1	-2	0	1
CC1CCc2nn(CC(=O)NCCCN3CCCC3=O)cc2C1 (stereo unspecified)	3	0	0	-1	1	3
SMILES	hgDAF-12 ag	AHR act	ssDAF-12 act	hcDAF-12 act	DAX1 inh-1	DAX1 inh-2
Cc1ccc(C(=O)C2CCN(CC(=O)NCc3cccs3)CC2)cc1	-4	nt	-1	-3	-1	nt
CCC(=O)Nc1ccc(NC(=S)NC(=O)c2cc3ccccc3o2)cc1	1	3	-1	1	-1	0
CCC[C@H]1[C@@H](OC(=O)NCCc2ccccc2)CC[C@@]23CCCN2C(=O)CCC[C@@H]13	-4	nt	-2	0	nt	nt
Cc1cc(N2CCOCC2)ccc1/C=C1\SC(=O)N(C(C)C)C1=O	4	-2	-2	0	0	5.6*
Cc1nc2ccccc2c2c(N)cccc12	3	nt	-1	-1	0	1
CN1C(=O)NC(c2ccccc2)C2=C1CN(c1ccc3ccccc3c1)C2=O (stereo unspecified)	1	68*	0	2	0	1
CC1(C(=O)O)CCC(C(=O)NNC(=O)c2ccccc2Cl)C1(C)C (stereo unspecified)	0	-1	-1	4	0	nt
CCN(CC)C(=O)CC[C@H]1CC[C@]2(CCCN(S(=O)(=O)C3CCCCC3)C2)O1	1	nt	-1	-2	-1	nt
Cc1ccc(N2C(=NC(=O)c3ccccc3)SC3CS(=O)(=O)CC32)cc1 (stereo unspecified)	0	0	-1	0	-2	0
C[C@@H]1ON(C)[C@H]2C[C@H]3c4cc(-c5cccc(Cl)c5)ccc4CCN3C[C@@H]12	-1	nt	-1	-1	-1	nt
Cc1ccc(NC(=O)COC(=O)c2cc(=O)c3cc(F)ccc3o2)cc1	-1	nt	-1	0	2	2
Cc1nc2cc3nc(C(F)(F)F)[nH]c3cc2[nH]1	2	50*	-2	1	1	0
Cc1ccccc1-c1cccc(CN2CCN(C)C(CCO)C2)c1 (stereo unspecified)	1	1	-1	0	0	4.6*
CCN1CCN(C(=O)c2cc(COc3ccc(C(C)=O)cc3OC)on2)CC1	12*	8	0	5	1	2
CCc1cc(C(=O)NNC(=S)Nc2ccccc2C)cs1	12*	2	0	2	3.6*	2
CSc1nc(N)nc2c1ncn2CC(=O)NCc1ccc2c(c1)OCO2	0	-2	-1	0	-1	-2
COc1ccc(C(=O)NNC(=O)c2ccccn2)cc1	-8	-7	-3	-1	1	-6
c1ccc2c(c1)nc(N1CCOCC1)c1nnnn12	5	22	0	4	0	1
COc1ccc(-n2c(O)c(C=NCc3ccccn3)c3ccccc3c2=O)c(OC)c1	0	4	-1	6.1*	0	1
COc1ccc(C(=O)CC(Sc2ccccc2N)c2ccc(OC)cc2)cc1 (stereo unspecified)	10	nt	1	5	4.1*	2
Cc1cc(C(=O)Nc2ccc(N3CCCCC3)cc2)no1	11*	-1	0	5	3	1

Screening results: PubChem, The Scripps Research Institute Molecular Screening Center
